Screening data from PubChem.
Shiga toxin inh: Shiga toxin inhibition | AID 2315 | Vero cells, Shiga toxin protein synthesis inhibition reporter | 9.2% of 290,000 active | inhibition, % at 38.7 µM; in the data active = inhibition mostly above about 28%, no sharp cut-off; inactive = mostly below about 43%; also: 0% is about no effect
Pf growth 96h: inhibits malaria parasite growth, 96 h. Potency, µM (series often up to 28.7 µM), for inactives: top-dose activity change, negative = inhibition, most hits filed as inhibitors. P. falciparum luciferase reporter growth, 96 h. AID 504834. 6.9% of 320,000 active; also: potency is read from the fitted curve at half-maximal effect; % is scaled to controls: 0 for no effect and ±100 for the full control effect
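Readout is luminescence from an integrated firefly luciferase in P. falciparum. Red cells, 2% hematocrit and 0.05% parasitemia final, were cultured with compound through two parasite generations (96 hours) at 37 C, 5% CO2.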
Pf growth 48h: P. falciparum growth inhibition at 48 hours (one generation); 5.9% of 310,000 active; P. falciparum luciferase growth in erythrocytes, 48 h; Potency, µM (highest dose often 28.7 µM), for the others: at the top dose activity change, negative = inhibition, usual class: inhibitors; AID 504832; also: potency is read from the fitted curve at half-maximal effect; % is scaled to controls: 0 for no effect and ±100 for the full control effect
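Luciferase-expressing P. falciparum in infected erythrocytes (2% hematocrit, 0.1% parasitemia final) in RPMI 1640/0.5% Albumax were exposed to compound for 48 hours at 37 C, 5% CO2; growth read as luminescence.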
Cycloheximide cs: counter-screen for Shiga toxin inhibitors: cycloheximide protein synthesis inhibition; cell reporter, cycloheximide protein synthesis inhibition counterscreen; max response, %; 12% of 300,000 active; in the data active = max response mostly above about 13%, no sharp cut-off; inactive = mostly below about 14%; also: read at 38.3 µM for the half of the compounds with a filed dose; 0% is about no effect
An asterisk follows results filed as active; [ ] = remark or other dose. The list is not random: actives were taken first. Their share in the collection is about 21%. Unless noted, calls follow the shape of the dose curve; as a rule, active = well fitted inhibition curve with a large enough effect; inconclusive = small, poorly fitted or top-dose-only effect, or another doubt; inactive = no such curve, though single readings can be large or run the other way.

What do the screens show for `CCCC1(C(=O)OCC)NC(c2ccc(N(C)C)cc2)C2C(=O)N(c3ccc(OCC)cc3)C(=O)C21` (configuration not stated)?
Shiga toxin inh: -14.2; Pf growth 96h: inconclusive; Pf growth 48h: 11.7µM*; Cycloheximide cs: -5.4

Results for O=C(Nc1ccc(F)cc1)C1CCCCC1 ?
Shiga toxin inh: 34.4; Pf growth 96h: -17.0%[5.75 µM]; Pf growth 48h: 3.5%; Cycloheximide cs: 12.2

What do the screens show for `CNC(=S)N(CCc1ccccc1)Cc1cc2cc(OC)c(OC)cc2[nH]c1=O`?
Shiga toxin inh: -6.3; Pf growth 96h: inconclusive; Pf growth 48h: inconclusive; Cycloheximide cs: -0.6

What do the screens show for `COc1ccc(Oc2nccc(OC)c2C#N)cc1`?
Shiga toxin inh: 7.5; Pf growth 96h: 42.5%; Pf growth 48h: 39.4%; Cycloheximide cs: 19.6*

Results for COc1cc(SC)ccc1C(=O)Nc1ccc2c(c1)CCC2 ?
Shiga toxin inh: 95.8*; Pf growth 96h: -48.9%; Pf growth 48h: 49.5%; Cycloheximide cs: 30.5*

Results for CCOc1cc(N2CCOCC2)c(OCC)cc1NC(=O)Cc1ccccc1OC ?
Shiga toxin inh: 52.4; Pf growth 96h: 7.38µM*; Pf growth 48h: inconclusive; Cycloheximide cs: 7.0

How did CC1CCN(C(=O)C2CC(c3ccc(F)cc3)=NO2)CC1 (configuration not stated) do in these assays?
Shiga toxin inh: 98.0*; Pf growth 48h: 70.8%; Cycloheximide cs: 36.4*

Results for Cc1ccc(S(=O)(=O)NCCCN2CCCC2)cc1 ?
Shiga toxin inh: -5.6; Pf growth 96h: 8.5%; Pf growth 48h: 1.0%; Cycloheximide cs: -2.1

Results for COC(=O)/C=C1\S/C(=N/N=C/c2ccccc2)NC1=O ?
Shiga toxin inh: -4.1; Pf growth 96h: -11.5%; Pf growth 48h: -22.7%; Cycloheximide cs: 9.9

Results for CC(=O)Nc1cc(S(=O)(=O)Nc2ccccc2C)c(C)cc1C ?
Shiga toxin inh: -10.3; Pf growth 96h: -1.7%; Pf growth 48h: 0.4%; Cycloheximide cs: -5.4

How did Cc1cccc(Nc2nnc(SCC3CCCCO3)s2)c1 (configuration not stated) do in these assays?
Shiga toxin inh: 49.4*; Pf growth 96h: inconclusive; Pf growth 48h: 27.4%; Cycloheximide cs: 36.2*

Results for CCN(CC)C(=O)CSc1nc2ccccc2c(=O)[nH]1 ?
Shiga toxin inh: 7.1; Pf growth 96h: -25.2%; Pf growth 48h: -4.8%; Cycloheximide cs: 9.0*

Results for COc1ccc(-n2nc(C(=O)NCC(=O)NCc3ccc(F)cc3)c3ccccc3c2=O)c(OC)c1 ?
Shiga toxin inh: -9.2; Pf growth 96h: 10.4µM*; Pf growth 48h: 8.4%; Cycloheximide cs: 0.8

Results for CCOC(=O)c1c(NC(=O)CSc2ncccn2)sc2c1CCN(Cc1ccccc1)C2 ?
Shiga toxin inh: 2.7; Pf growth 96h: 7.38µM*; Pf growth 48h: inconclusive; Cycloheximide cs: -2.0

Results for O=C1c2cccc3c(N4CCCCC4)ccc(c23)C(=O)N1c1ccccn1 ?
Shiga toxin inh: -7.9; Pf growth 96h: 55.1%; Pf growth 48h: 15.9%; Cycloheximide cs: -5.7

How did O=C(NCCCNCCCNC(=O)c1ccc(/C=N/O)nc1)c1ccc(/C=N/O)nc1 do in these assays?
Shiga toxin inh: -5.8; Pf growth 96h: 2.62µM*; Pf growth 48h: 9.28µM*; Cycloheximide cs: -1.8

How did O=C(Nc1cccnc1)c1ccccc1-c1ccccc1 do in these assays?
Shiga toxin inh: -12.2; Pf growth 96h: 398.6%; Pf growth 48h: -5.6%; Cycloheximide cs: -1.2

Results for CCN(CC)CCN1C(=O)C(=O)/C(=C(/O)c2ccc(S(=O)(=O)N3CCOCC3)cc2)C1c1ccc(C(C)(C)C)cc1 (configuration not stated) ?
Shiga toxin inh: 10.6; Pf growth 96h: 12.1%; Pf growth 48h: -15.1%; Cycloheximide cs: 1.4

Results for CCc1nc2nc(C)cc(Nc3cccc(C(F)(F)F)c3)n2n1 ?
Shiga toxin inh: -18.1; Pf growth 96h: 14.9%; Pf growth 48h: 2.08µM*; Cycloheximide cs: -1.2

Results for Cn1c(CCNC(=O)c2ccc(F)cc2)nc2ccccc21 ?
Shiga toxin inh: -5.4; Pf growth 96h: 6.8%; Pf growth 48h: 34.4%; Cycloheximide cs: 1.7

Results for NC(=O)c1cc2ccccc2o/c1=N/NC(=O)c1cccs1 ?
Shiga toxin inh: 29.8; Pf growth 96h: 63.1%; Pf growth 48h: 17.4%; Cycloheximide cs: 40.4

Results for O=C1C2C(c3ccccc3)CC=CC2[C@H](c2ccc(C(F)(F)F)cc2)N1Cc1ccccc1 (some centres not stated) ?
Shiga toxin inh: 14.8; Pf growth 96h: inconclusive; Pf growth 48h: 3.29µM*; Cycloheximide cs: 7.3

What do the screens show for `O=S(=O)(Nc1ccc(N2CCCCC2)cc1)c1ccccc1`?
Shiga toxin inh: 25.8; Pf growth 96h: -4.1%; Pf growth 48h: 25.6%; Cycloheximide cs: 17.9*

Results for CCOc1ccc(NS(=O)(=O)c2ccc(C(=O)NCC(c3ccc(OC)cc3)N3CCCC3)cc2)cc1 (configuration not stated) ?
Pf growth 96h: 13.1µM*; Pf growth 48h: 13.1µM*

What do the screens show for `O=C(CCC(=O)Nc1ccccc1)N/N=C/c1cccnc1`?
Shiga toxin inh: -10.2; Pf growth 96h: 5.22µM*; Pf growth 48h: 7.0%; Cycloheximide cs: -0.3

Results for COc1ccc(CNC(=O)[C@@H](C)NC(=O)[C@@H]2Cc3ccccc3CN2)cc1 ?
Shiga toxin inh: -4.8; Pf growth 96h: 22.6%; Pf growth 48h: 16.4%; Cycloheximide cs: -3.2

Results for C[C@]12CC[C@H]3[C@@H](CCC4=CC(=O)CC[C@@]43C)[C@@H]1CC[C@@H]2C(=O)CO ?
Shiga toxin inh: -11.1; Pf growth 96h: 9.28µM*; Pf growth 48h: 11.7µM*; Cycloheximide cs: 0.9

Results for O=C(Cc1ccccc1)Nc1ccc(Cl)cn1 ?
Shiga toxin inh: 41.9; Pf growth 96h: 36.9%; Pf growth 48h: 0.0%; Cycloheximide cs: 22.6*

What do the screens show for `CCOc1cc(C(=O)NC(C)C2CCCO2)cc(OCC)c1OCC` (configuration not stated)?
Shiga toxin inh: -8.1; Pf growth 96h: 11.7µM*; Pf growth 48h: 40.7%[1.15 µM]; Cycloheximide cs: -3.9

How did CCOc1ccc(CCNc2nc3ccc(C)cc3n3cnnc23)cc1OCC do in these assays?
Shiga toxin inh: -4.5; Pf growth 96h: inconclusive; Pf growth 48h: inconclusive; Cycloheximide cs: -2.7

Results for COc1ccc(C(c2nnnn2C(C)(C)C)N2CCN(c3nc4ccccc4s3)CC2)cc1OC (configuration not stated) ?
Shiga toxin inh: 39.9; Pf growth 96h: inconclusive; Pf growth 48h: 5.22µM*; Cycloheximide cs: 14.6

Results for COc1ccccc1C(=O)NC(=O)COC(=O)c1cccc(C)c1O ?
Pf growth 96h: 5.9%; Pf growth 48h: inconclusive

Results for COc1cc2ncnc(NCc3ccccc3C)c2cc1OC ?
Shiga toxin inh: -14.3; Pf growth 96h: 13.1µM*; Pf growth 48h: 14.7µM*; Cycloheximide cs: -2.2

What do the screens show for `COc1ccccc1NC(=O)CSc1nnc2ccccn12`?
Pf growth 96h: 42.0%; Pf growth 48h: 16.6%

What do the screens show for `CCc1cc(-c2n[nH]c(CCC(=O)O)c2-c2nc3ccccc3n2C)c(O)cc1O`?
Shiga toxin inh: 11.4; Pf growth 96h: inconclusive; Pf growth 48h: 12.5%; Cycloheximide cs: 1.8
